The values below come from PubChem BioAssay AID1825 (The Scripps Research Institute Molecular Screening Center, 2009).

Among all 290,000 compounds or so, about 2,300 (0.79%) were called active. The entries come from a sample that favours actives as a whole. A number with no mark means an inactive call. Cut-off read from the data, not from the text of the source: active = inhibition above about 22%; inactive = the rest.

The assay in a line: IEC-6 cell viability reduction – luminescence, cytotoxicity control for KLF5 inhibitor project, primary screen (AID 1825).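 Note: 0% = plate median of test compound wells and 100% = cytotoxic reference compound wells.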 The settings on record: IEC-6 cytotoxicity, at 5 µM, active compounds read high.
The term inhibition denotes the relative decrease from the control value, in per cent. For `COc1ccccc1Oc1ccc(N/C=C2/CCCC2=O)cc1`, the inhibition was -8.7%.

Regarding `COc1cc(C(=O)OC2CCOC2=O)c([N+](=O)[O-])cc1OC` (stereo unspecified), the inhibition was -4%.

For `O=C(Nc1ccc(Br)cn1)c1ccc([N+](=O)[O-])o1`, the inhibition is 16.7%.

`CCOc1cc(/C=N/Nc2cc(C)nc3ccc(C)cc23)ccc1O`: the inhibition is -8.1%.

In the case of `Cc1ccc(Oc2ccc3c(c2)C(=O)N(c2cccc4cccnc24)C3=O)cc1`, the inhibition is 25.8% (active).

Turning to `CNC[C@H](CC1CCCCC1)NC[C@H](NCCC1CCCC1)[C@H](C)O`, the inhibition is 36.1% (active).

As for `Cc1ccc(N/C=C/C(=O)c2ccccc2)cc1C`, the inhibition is 0.5%.

As for `O=C(Nc1ccccc1Cl)Nn1cnnc1`, the inhibition was 0.2%.

As for `CCC(Cc1ccccc1)NS(=O)(=O)c1ccc2c(c1)NC(=O)CS2` (stereo unspecified), the inhibition is 2.9%.

As to `CCC(=C/c1sc2ccc3ccccc3c2[n+]1C)/C=C1\Sc2ccc3ccccc3c2N1C`, the inhibition was 32.2% (active).

For the compound `Cc1ccc(-n2c(SCC(=O)Nc3ncc(Cl)cc3Cl)nc3ccccc32)cc1`, the inhibition was 61.4% (active).

On to `CCc1ccc2[nH]c(=O)c(Cc3ccccc3)c(O)c2c1`, for which the inhibition was -0.4%.

With `c1ccc(-n2nnnc2-c2cccnc2)cc1`, the inhibition is 4.3%.

Regarding `Cc1cccc(CS(=O)(=O)c2ncc(Cl)c(C(=O)Nc3ccc(F)cc3)n2)c1`, the inhibition is 77.4% (active).

As for `COc1ccc2cc(S(=O)(=O)Nc3ccccn3)ccc2c1`, the inhibition is 1.9%.

As to `Cc1cccc(CNS(=O)(=O)c2ccc(-c3cnc(C4CC4)o3)cc2)c1`, the inhibition is 4.4%.

With `CCOc1ccc(NC(=O)CCC(=O)NNC(=O)NC2CCCCC2)cc1`, the inhibition was -7.2%.

As to `CCN(CC(=O)NCCCN1CCOCC1)S(=O)(=O)c1cc(Cl)ccc1Cl`, the inhibition is 0.6%.

For `COc1ccc(CNS(=O)(=O)c2ccc(-c3cnc(C4CC4)o3)cc2)cc1`, the inhibition is -1.9%.

Regarding `CCN(CC)CCN1C(=O)C(=O)/C(=C(/O)c2cnn(-c3ccccc3)c2C)C1c1cccs1` (stereo unspecified), the inhibition was 3.3%.

Consider `Cc1cccc(Nc2nc(-c3ccccc3)cs2)n1`, for which the inhibition was 5.9%.

For `COc1cccc(C(=O)Nc2ccc(N3CCCC3)cc2)c1`, the inhibition is 24.2% (active).

Take `O=C(N/N=C/c1c[nH]c2ccccc12)c1cc2ccccc2o1`: the inhibition is 12.6%.

Take `COc1ccc(NC(=O)c2cccc3c2C(=O)N(CC2CCCO2)C3)cc1OC` (stereo unspecified): the inhibition was -0.8%.

`CN(NC(=O)c1ccccc1)c1nc2ccccc2nc1C(F)(F)F`: the inhibition is -0.3%.

Turning to `COc1ccc(CCNS(=O)(=O)c2cn(C)nc2C)cc1`, the inhibition is 3%.

Consider `CC1(C)Cc2cccc(OCC(=O)N3CCN(c4ccc([N+](=O)[O-])cc4)CC3)c2O1`, for which the inhibition is 4.2%.

For `COc1ccccc1-c1nc(C#N)c(N2CCC(C(N)=O)CC2)o1`, the inhibition is 0.7%.

On to `COc1ccc2oc(=O)cc(-c3cc4ccccc4o3)c2c1`, for which the inhibition is 2.8%.

Regarding `CN(C)CCCNC(=O)c1cc(C(=O)Cc2ccc(Cl)cc2)c[nH]1`, the inhibition is 2.2%.

In the case of `O=C(CN1C(=O)C2C3C=CC(C3)C2C1=O)NCC1COc2ccccc2O1` (stereo unspecified), the inhibition was -0.7%.

Regarding `COc1cccc(C(=O)Nc2ccc(N3CCN(C(=O)c4ccco4)CC3)cc2)c1`, the inhibition is 45% (active).

Take `COC(=O)c1ccc(NC(=O)CSc2nncn2-c2cccnc2)cc1`: the inhibition was 0.4%.

Turning to `CCC1=Nc2cc(C(=O)NCCN3CCCC3)ccc2Sc2ccc(C)cc21`, the inhibition was 2.7%.

Regarding `O=C(NNc1ccccn1)c1ccc(Cl)nc1`, the inhibition was -4.7%.

For `Cc1ccccc1N1CC(C(=O)Nc2nnc(SCCC3OCCO3)s2)CC1=O` (stereo unspecified), the inhibition was -3.4%.

`Clc1ccc(N/N=C/c2cccs2)nn1`: the inhibition was -1.4%.

With `CSc1ccc(/C=N\NC(=O)COc2ccc(Cl)cc2Br)cc1`, the inhibition was 7.1%.

For the compound `O=C(Nc1ccccc1Cl)/C(Cl)=C(\Cl)S(=O)c1ccccc1` (stereo unspecified), the inhibition is 96.8% (active).

`S=C(Nc1ccc(Br)cc1)NC1CCN(Cc2ccccc2)CC1`: the inhibition is 11.3%.

With `NS(=O)(=O)c1cccnc1Nc1cccc(Cl)c1`, the inhibition is -0.6%.

As to `NS(=O)(=O)c1ccccc1NC(=O)c1c(O)c2ccccc2[nH]c1=O`, the inhibition is -0.5%.

Consider `CCN1CCN(CCNC(=O)c2ccc(/C=C3/Sc4ccccc4N(Cc4cccc(C)c4)C3=O)cc2)CC1`, for which the inhibition is 7.2%.

Consider `COC(=O)CSc1nnc(NC(=O)CCc2ccccc2)s1`, for which the inhibition was 8.2%.

Turning to `O=C(c1n[nH]c2c1CCC2)N1CCCC(Nc2cccc(F)c2)C1` (stereo unspecified), the inhibition is -8.3%.

As for `CC1C(=O)Nc2ccc(S(=O)(=O)N3CCN(c4ccccc4F)CC3)cc2NC1=O` (stereo unspecified), the inhibition is 1.5%.

`COC(=O)CNC(=O)c1ccccc1F`: the inhibition was -2.1%.

As to `CCc1nn(CCCC(=O)Nc2ccc(C)c(C)c2)c(=O)c2cc3occc3n12`, the inhibition was -1.7%.

`O=C(Nc1nnc(C2CC2)s1)c1cc(Cl)sc1Cl`: the inhibition is 0.1%.

For `CCOC(=O)CSC1=C(C#N)C(c2sccc2C)CC(=O)N1` (stereo unspecified), the inhibition was 81.1% (active).

For the compound `COC(=O)c1ccc(S(=O)(=O)N2CCc3ccccc3C2)cc1`, the inhibition was 1.8%.

For the compound `Cc1cccc2c1N(CC(=O)OC(C)C)C(=O)C2=O`, the inhibition is 2.7%.

Turning to `CN(c1ccccc1)S(=O)(=O)c1ccc(Cl)c(C(=O)OCC(=O)NCc2ccco2)c1`, the inhibition was -4.1%.

Turning to `Cc1onc(NC(=O)c2ccc([N+](=O)[O-])o2)c1Br`, the inhibition is 46.1% (active).

With `COc1ccc(Nc2cc(=O)oc3ccccc23)cc1`, the inhibition was 46.4% (active).

Take `Cn1nccc1C(=O)NC1CCCc2c1cnn2-c1ccc(F)cc1F` (stereo unspecified): the inhibition is 31% (active).

Consider `CCC(CC)c1nnc(NC(=O)C2CCN(C(=O)c3ccco3)CC2)s1`, for which the inhibition is -0.9%.

In the case of `COc1cc(NS(=O)(=O)c2ccc3ccccc3c2)c2ncccc2c1`, the inhibition is 93.3% (active).

`CC(C)(C)n1nnnc1C(c1ccccc1F)N1CCN(C(=O)c2ccco2)CC1` (stereo unspecified): the inhibition is -4.7%.

As for `Cc1nc(Cl)c2oc3ccccc3c2n1`, the inhibition is -5.3%.

Turning to `O=C(COc1ccc(Cl)cc1)Nc1ccc2oc(=O)ccc2c1`, the inhibition was -4.8%.

Turning to `C[C@@H](NC(=O)[C@@H]1Cc2ccccc2CN1)C(=O)NC1CCCC1`, the inhibition was 0.2%.

`Cc1ccc(C)c(NC(=O)C2Cc3ccccc3CN2C(=O)OCc2ccccc2)c1` (stereo unspecified): the inhibition was -6.3%.

Consider `COc1ccccc1NC(=O)c1ccc(N2CC3CC(C2)c2cccc(=O)n2C3)c(NC(=O)c2cccnc2)c1` (stereo unspecified), for which the inhibition was 2.1%.

For `COc1cc2c(cc1O)[C@H](Cc1ccc(Oc3cc(C[C@@H]4NCCc5cc(OC)c(O)cc54)ccc3O)cc1)NCC2`, the inhibition is 1.5%.

With `Fc1ccc2[nH]c3c(N4CCN(Cc5ccc6c(c5)OCO6)CC4)ncnc3c2c1`, the inhibition was 19.7%.

In the case of `COc1cc(C(=O)NN(CCC#N)C2=NS(=O)(=O)c3ccccc32)cc(OC)c1OC`, the inhibition was -4.2%.

In the case of `COc1ccc(C23NCCN2C(=O)c2ccccc23)cc1` (stereo unspecified), the inhibition was 1.3%.

For `Cc1cc(C(=O)N/N=C\C(Br)=C\c2ccccc2)c(C)o1`, the inhibition was 11.7%.

`Cc1cc(Oc2ccc(Cl)cc2)nc(SCC(=O)c2ccccc2)n1`: the inhibition was 1.9%.

`COCCNc1cc(-c2ccccc2)nc2cc(-c3cccc(F)c3)nn12`: the inhibition was 2.5%.

Take `O=C(Nc1ccccc1Cl)Nc1cccc2cccnc12`: the inhibition was 3.4%.

As for `Cc1ccc(C(=O)CCC(=O)N(C)CC(=O)Nc2c(Cl)cccc2Cl)cc1`, the inhibition was 1.7%.

For the compound `O=c1cc(-c2ccccc2)[nH]c2cc(F)ccc12`, the inhibition was 80.7% (active).

In the case of `Cc1cc(C)nc(SCC(=O)c2ccc(Cl)cc2)n1`, the inhibition was -2.2%.

For the compound `CC1CCCN(S(=O)(=O)c2ccc(C(=O)Nc3nnc(-c4ccncc4)o3)cc2)C1` (stereo unspecified), the inhibition is -1%.

Regarding `CCN(Cc1nc2ccccc2c(=O)[nH]1)Cc1cc(=O)oc2cc(C)c(C)cc12`, the inhibition is 2%.

For `COc1ccc(S(=O)(=O)N(CC(=O)N/N=C/c2ccccc2C(=O)O)c2ccccc2OC)cc1`, the inhibition was 2.9%.

Consider `N#C/C=C/N1CCN(Cc2ccc3c(c2)OCO3)CC1`, for which the inhibition was -5.9%.

As to `CCOC(=O)/C=C/C(=O)OCC(=O)NC(c1ccccc1)c1ccccc1`, the inhibition is 50.9% (active).

On to `CCOC(=O)C(=Cc1ccccc1OC)C(=O)OCC`, for which the inhibition was -0.6%.

As for `CCOc1ccccc1NC(=O)Cc1cccs1`, the inhibition was -0.9%.

For the compound `CC(=O)NCC(=O)NC1CCCc2c1cnn2-c1ccccc1F` (stereo unspecified), the inhibition was -1.9%.

For the compound `CC(C)c1nc2ccc(C(=O)O)cc2[nH]1`, the inhibition was -6%.

For `Cc1cccc(NC(=O)c2sc(-c3ccccc3)nc2-c2ccc([N+](=O)[O-])cc2)c1`, the inhibition was -10%.

Take `O=C1C(=O)N(CCCN2CCOCC2)C(c2ccc([N+](=O)[O-])cc2)/C1=C(\O)c1ccc2c(c1)OCCO2` (stereo unspecified): the inhibition was -1.8%.

Consider `Cc1cccc(-n2ncc(Cl)c(Cl)c2=O)c1`, for which the inhibition was 97.5% (active).

As to `Cc1ccc(CNC(=O)C2CC(c3ccccc3[N+](=O)[O-])=NO2)o1` (stereo unspecified), the inhibition was 4.8%.

Turning to `COc1cc(/C=C(\C#N)c2nc3ccccc3[nH]2)ccc1O`, the inhibition is 2%.

For `Cc1cccc(C(=O)NCCCN(C)CCCNC(=O)c2cccc(C)c2)c1`, the inhibition was -0.9%.

Consider `CCc1cccc(NC(=O)C2CCCN(S(=O)(=O)c3ccc4[nH]c(=O)ccc4c3)C2)c1` (stereo unspecified), for which the inhibition was -2.8%.

With `COc1ccc(Nc2cc(Cl)ccc2C(=O)O)cn1`, the inhibition is -1.3%.

For the compound `CCOCCCNc1nc(-c2ccccc2)nc2ccccc12`, the inhibition is -4%.

In the case of `Cc1nc2sccn2c(=O)c1S(=O)(=O)NCCc1ccccc1`, the inhibition was -0.1%.

For the compound `COc1ccccc1C1C2=C(COC2=O)Nc2cc3c(cc21)OCO3` (stereo unspecified), the inhibition was 92.2% (active).

On to `CCCCCCn1c(CN2CCCCC2)nc2c1c(=O)n(C)c(=O)n2C`, for which the inhibition was -2.7%.
